In PubChem BioAssay AID463173 (ICCB-Longwood Screening Facility, Harvard Medical School, 2010):
Screen size: about 52,000 compounds; about 4,300 (8.3%) were called active. The sample holds actives, similar compounds and a random draw of the others, so the mix is not that of the screen. Unmarked numbers belong to inactive results. Cut-off read from the data, not from the text of the source: active = survival mostly below about 52% (no sharp cut-off); inactive = mostly above about 56%.

Each compound was assayed on DeltatarO mutant (assay: growth inhibition of S. aureus wild type versus tarO mutant, primary screen, teichoic acid synthesis inhibitors, RN4220, OD600 (AID 463173)). Conditions: OD600, 18 h, hits give low values, screened at 18.75 µg/mL (by protocol).

SMILES	survival
Cc1nn(C(=O)c2ccc(Cl)cc2)c(C)c1Sc1ccc(Cl)cc1	51% (active)
COC(=O)c1cc2oc(C)cc2n1Cc1c(C)cc(C)cc1C	46%
COc1ccc(-c2nnc(SCC(=O)Nc3ccc(C)c(Cl)c3)nc2-c2ccc(OC)c(OC)c2)cc1OC	135%
CCOc1ccc(-c2c(C)nn3c(C)c(C(=O)Nc4cc(C)cc(C)c4)cnc23)cc1OCC	118%
CCOC(=O)C1=C(CS(=O)(=O)c2ccc(F)cc2)NC(=O)NC1c1ccc(OCC)c(OC)c1 (stereo not given)	119%
CCc1ccccc1Nc1sc(C(=O)c2ccccc2)c(N)c1S(=O)(=O)c1ccccc1	119%
Cc1ccc(S(=O)(=O)N2C(=O)CCC2C(=O)NCc2ccco2)cc1 (stereo not given)	77%
O=S(=O)(c1ccc(-c2cnc(C3CC3)o2)cc1)N1CCN(c2cccc(Cl)c2)CC1	75%
Cc1nn(-c2ccccc2)c2c1N(CC(=O)N1CCN(c3ccc(F)cc3)CC1)C(=O)CS2	81%
COc1cccc(CNC(=O)Cn2nc(N3CCN(c4ccccc4OC)CC3)ccc2=O)c1	86%
Cc1ccc(C)c(N2CCN(CCCNC(=O)c3cnn(-c4ccccc4Cl)c3C3CCN(C(=O)OC(C)(C)C)CC3)CC2)c1	74%
CCCNC(=O)C1CCC(Cn2c(=O)c3sccc3n(CC(=O)N3CCCC3)c2=O)CC1 (stereo not given)	67%
O=C(O)CCn1nnc(-c2cccs2)n1	103%
CCn1c(=O)c(=O)n(CC)c2cc(N3CCCCC3)c(NC(=O)c3ccccc3OC)cc21	91%
Cc1nc2cc(-c3ccccc3)nn2c(C)c1CCC(=O)Nc1ccc(F)cc1F	61%
CCOc1ccc(NC(=O)N2CCC(CN3CCCCCC3)CC2)cc1	115%
Cc1ccc(CNC(=O)CN(c2ccc(C(C)C)cc2)S(=O)(=O)c2c(C)n[nH]c2C)cc1	43% (active)
Cc1cc(C)n(C(C)CC(=O)Nc2cccc(C(F)(F)F)c2)n1 (stereo not given)	73%
CCCn1ccc2c(OCC(=O)Nc3ccc(C(F)(F)F)cc3)cccc2c1=O	75%
CN(C(=O)CSc1nc2ccccc2n1Cc1cccc(C(F)(F)F)c1)c1ccccc1	66%
Cc1ccc(NCc2cccn2-c2nnc(N3CCC(C(=O)NCc4ccc(OC(C)C)cc4)CC3)s2)cc1	69%
COc1ccc(CNC(=O)C2CCC(CNS(=O)(=O)c3ccc4c(c3)CCCC(=O)N4)CC2)cc1 (stereo not given)	87%
CCN(c1ccccc1C)S(=O)(=O)c1ccc(N2CCCCS2(=O)=O)cc1	125%

SMILES	survival
COc1cc(C(CC(=O)Nc2cccc(C(C)=O)c2)N2Cc3ccccc3C2=O)cc(OC)c1OC (stereo not given)	67%
COCCNC(=O)C(=O)NCC(c1cccnc1)N1CCN(c2ccccc2OC)CC1 (stereo not given)	64%
CCCOC(=O)c1c(C)oc2c1cc(NS(=O)(=O)c1ccc(OCC)cc1)c1ccccc12	56% (active)
CCc1ccccc1NC(=O)C1(C)Cc2ccccc2C(=O)O1 (stereo not given)	97%
CCN1CCN(c2ncc3c(n2)CCN(Cc2ccccc2C)C3)CC1	-1% (active)
CC(C)(C)c1ccc(OCCn2cc(C(=O)c3ccco3)c3ccccc32)cc1	35% (active)
COC(=O)c1cc2oc(C)cc2n1Cc1cc(C)ccc1C	-9% (active)
Cc1ccc(-c2noc(CNC(=O)c3ccc(C(C)(C)C)cc3)n2)cc1	79%
COc1ccc(N(Cc2ccccc2)C(=O)c2nc(S(C)(=O)=O)ncc2Cl)cc1	51%
COc1ccc2c(c1)CCc1c(C(=O)Nc3cnn(Cc4ccc(Cl)cc4Cl)c3)noc1-2	142%
CCOc1ccc(CCNC(=O)CS(=O)(=O)Cc2nc(-c3ccc(OC)cc3)oc2C)cc1	83%
COc1ccc(CN2C(=O)C(NC(=O)c3ccccc3OC)(C(F)(F)F)N=C2c2ccccc2)cc1 (stereo not given)	87%
Cc1cc(=O)n(Cc2ccc(Cl)cc2)c2c1c(C)nn2-c1ccccc1	126%
COc1cccc(/C=C(\C#N)c2nc3ccc(C)cc3[nH]2)c1	46%
CCOc1ccc(CNCCCSc2nnnn2C)cc1OC	74%
COc1ccc(Oc2c(C(F)(F)F)oc3c(CN4CCCC(C)C4)c(O)ccc3c2=O)cc1 (stereo not given)	68%
CN(CC(=O)Nc1ccc(F)cc1F)S(=O)(=O)c1ccc(C(=O)N2CCOCC2)s1	88%
COc1cccc(NC2=CC(c3ccc(C(C)C)cc3)N(c3cccc(OC)c3)C2=O)c1 (stereo not given)	73%
Fc1ccc(-c2cc(C(F)(F)F)nc(NCc3ccccc3)n2)cc1	85%
O=C(Cn1cnc2nc3c(cc2c1=O)CCCC3)Nc1ccc(F)cc1Cl	88%
COc1ccc(S(=O)(=O)N(CC(=O)NCCSCc2ccccc2)c2ccc(C)cc2)cc1	54%
CC(C)NC(=O)C1CC(c2ccc(Cl)cc2)=NO1 (stereo not given)	84%
Cc1ccc(Nc2c(-c3ccc(C)cc3)nc3ccc(C)cn23)cc1	117%

SMILES	survival
CC(C)OCCCn1c(=O)c2ccccc2n2c(-c3ccccc3)nnc12	105%
COc1cccc(C2C=C(c3ccccc3)Nc3c(C(=O)Nc4ccccc4)cnn32)c1OC (stereo not given)	13% (active)
O=C(CN1C(=O)CSC1=O)c1ccccc1	88%
CCCOc1ccc(C2C(=O)N(C3CCCCCC3)CC(=O)N2CCC2=CCCCC2)cc1OC (stereo not given)	119%
O=C(Cn1c(=O)sc2ccccc21)Nc1ccc(O)cc1	70%
COc1ccc(C(=O)Oc2ccc(C(c3c(C)[nH][nH]c3=O)c3c(C)[nH][nH]c3=O)cc2)cc1	80%
COc1ccc(C(=O)NCC(c2cccnc2)N2CCc3ccccc32)cc1OC (stereo not given)	57%
COc1ccc(NC(=O)Nc2cn(CC(C)C)c(=O)c3ccccc23)c(OC)c1	91%
COc1cc(NC(=O)Cn2ccn(Cc3ccccc3OC)c(=O)c2=O)cc(OC)c1	52%
CC1CCN(C(=O)CSc2c3c(nc4ccc(Cl)cc24)CCCC3)CC1	0% (active)
Cc1ccc(OCC(=O)OCc2cc(=O)n3nc(C4CCCCC4)sc3n2)cc1	120%
Cn1c(=O)oc2cc(S(=O)(=O)NC(Cc3ccccc3)C(=O)Nc3ccc(F)c(Cl)c3)ccc21 (stereo not given)	83%
CC(C)c1ccc(Nc2c(-c3ccco3)nc3ccccn23)cc1	42%
Cc1cc2oc(C(=O)N(Cc3ccc(N(C)C)cc3)Cc3ccco3)c(C)c2cc1Cl	84%
Cc1cnn(Cc2ccccc2)c1N	98%
COC(=O)c1cnn(-c2ccc(C(=O)Nc3ccc(C(C)=O)cc3)cc2)c1N	63%
O=c1c2sc3ccccc3c2n(Cc2cccc(C(F)(F)F)c2)c(=O)n1Cc1ccc(F)cc1	114%
COc1cccc(N2CC(NC(=O)C3CCCCC3)CC2=O)c1 (stereo not given)	144%
O=C(CS(=O)(=O)c1cccc2nsnc12)Nc1ccc(F)cc1	97%
CCN1C(C(=O)c2ccccc2)=C(OC(=O)COc2ccccc2)c2ccccc2S1(=O)=O	41% (active)
CC1CCN(S(=O)(=O)c2ccc(N3CCCCS3(=O)=O)cc2)CC1	71%
CCc1ccc(NC(=O)CSc2nc3ncccc3[nH]2)cc1	86%
Cc1ccc(CNC(=O)CCCCn2c(=O)c3ccccc3n(Cc3ccc(C)cc3)c2=O)cc1	67%

SMILES	survival
Cc1cc2c(cc3c(SCc4ccc(Cl)cc4)nnc(C)n32)o1	57%
CN1CCN(C(CNC(=O)C(=O)Nc2cccc(Cl)c2)c2ccc3c(c2)OCO3)CC1 (stereo not given)	86%
CCSc1nn(CC(=O)Nc2ccc(C(=O)OC)cc2)c(N)c1S(=O)(=O)c1ccc(C)cc1	37% (active)
O=C(Nc1ccc(S(=O)(=O)N2CCCCC2)cc1)C(F)(F)F	58% (active)
Fc1ccccc1Nc1ncnc2c1nc1n2CCCCC1	68%
COc1ccc(-c2noc(-c3ccc(NCCc4ccccc4)c([N+](=O)[O-])c3)n2)cc1	42% (active)
Cc1occc1-c1nnc(SCC(=O)NCc2ccc3c(c2)OCO3)n1CC(C)C	88%
CCCCSc1ncc(C(=O)OCC)c(N)n1	78% (active)
CN(C)c1ccc(-c2nc(-c3ccncc3)no2)cc1[N+](=O)[O-]	81%
COc1ccc(/C=C(/C#N)c2nc(-c3cc4ccccc4oc3=O)cs2)cc1	78%
COCCCN(Cc1ccco1)C(=O)c1cc2c(s1)-c1ccccc1OC2	-3% (active)
CCc1ccc2c(c1)NC(c1cccnc1)=NC(c1ccc(C(C)(C)C)cc1)=N2	63%
Cc1ccc(S(=O)(=O)Nc2nnc(CC(C)(C)C)s2)cc1	87%
Cc1ccccc1N1CCN(S(=O)(=O)c2ccccc2)CC1	28% (active)
CCC(=O)N1CCc2cc(Br)cc(S(=O)(=O)N3CCC(C(=O)Nc4ccccc4CC)CC3)c21	84%
Cc1ccc(C(=O)c2cn(Cc3ccccc3)c3nc(C)ccc3c2=O)cc1	76%
CN(C(=O)c1cc2c(Cl)nc3ccccc3c2s1)c1cccc(C(F)(F)F)c1	72%
Cc1ccc(NC(=O)N2CCc3c(sc4c3CCCC4)C2c2ccccc2)cc1F (stereo not given)	102%
Cc1ccccc1CNC(=O)c1cnc2sc(N3CCOCC3)nn2c1=O	68%
Cc1cccc(Nc2nc(Nc3cccc(C)c3)nc(N3CCOCC3)n2)c1	1% (active)
COc1ccc(CCNc2nc3c(c(=O)n(C)c(=O)n3C)n2Cc2ccc(F)cc2)cc1OC	90%
